Source: PubChem BioAssay AID1159580 (chemical genetic matrix, 2015)
In all, about 5,500 compounds went through this assay and about 2,000 (36%) were called active. Not shown: some 18% with an inconclusive outcome. Rule as the data show it: active = normalized growth mostly below about 0.91 (no sharp cut-off); inconclusive = no clear call, values can overlap the other calls; inactive = mostly above about 0.92. Some of the results follow.

Assay: chemical genetic growth profiling, strain panel (AID 1159580);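 also: tested at 20 µM; growth read once vehicle control cultures reached saturation at 30 °C; 1 = growth at the plate median or of vehicle wells; lower values mean less growth of the strain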
Settings: S. cerevisiae deletion strains, growth OD

Measured: normalized growth

COC(=S)Nc1cc(Cl)cc(Cl)c1
active: locus YDR477W, strain SNF1, active compounds read low 0.685 | locus YER123W, strain YCK3, active compounds read low 0.608 | locus YER133W, strain GLC7, active compounds read low 0.559 | locus YGR040W, strain KSS1, active compounds read low 0.662 | locus YGR092W, strain DBF2, active compounds read low 0.452 | locus YHR030C, strain SLT2, active compounds read low 0.577 | locus YHR079C, strain IRE1, active compounds read low 0.499 | locus YJL157C, strain FAR1, active compounds read low 0.679 | locus YKL067W, strain YNK1, active compounds read low 0.704 | locus YKL203C, strain TOR2, active compounds read low 0.697 | locus YLR113W, strain HOG1, active compounds read low 0.458 | locus YLR403W, strain SFP1, active compounds read low 0.569 | locus YML070W, strain DAK1, active compounds read low 0.644 | locus YMR205C, strain PFK2 (second series), active compounds read low 0.747 | locus YNL183C, strain NPR1, active compounds read low 0.544 | locus YNL307C, strain MCK1 (second series), active compounds read low 0.599 | locus YOL136C, strain PFK27, active compounds read low 0.648 | locus YPL031C, strain PHO85, active compounds read low 0.564 | locus YPL153C, strain RAD53, active compounds read low 0.588 | locus YPL204W, strain HRR25, active compounds read low 0.567 | locus YPL256C, strain CLN2, active compounds read low 0.627
inactive: locus YAR019C, strain CDC15, active compounds read low 0.938 | locus YBL105C, strain PKC1, active compounds read low 0.94 | locus YBR135W, strain CKS1, active compounds read low 0.935 | locus YBR136W, strain MEC1, active compounds read low 0.94 | locus YBR160W, strain CDC28, active compounds read low 0.935 | locus YDL017W, strain CDC7, active compounds read low 0.938 | locus YDL028C, strain MPS1, active compounds read low 0.939 | locus YDL101C, strain DUN1, active compounds read low 0.949 | locus YDL108W, strain KIN28, active compounds read low 0.943 | locus YDL132W, strain cdc53, active compounds read low 0.95 | locus YDL214C, strain PRR2, active compounds read low 0.702 | locus YDR052C, strain DBF4, active compounds read low 0.935 | locus YDR054C, strain cdc34, active compounds read low 0.959 | locus YDR226W, strain ADK1, active compounds read low 0.921 | locus YFL009W, strain cdc4, active compounds read low 0.912 | locus YFL029C, strain CAK1, active compounds read low 0.919 | locus YFR003C, strain YPI1, active compounds read low 0.941 | locus YFR019W, strain FAB1, active compounds read low 0.828 | locus YFR028C, strain CDC14, active compounds read low 0.966 | locus YGR052W, strain FMP48, active compounds read low 0.698 | locus YHR082C, strain KSP1, active compounds read low 0.633 | locus YHR205W, strain SCH9, active compounds read low 0.659 | locus YIL147C, strain SLN1, active compounds read low 0.929 | locus YJL095W, strain BCK1, active compounds read low 0.584 | locus YJL128C, strain PBS2, active compounds read low 0.935 | locus YJR016C, strain ILV3, active compounds read low 0.925 | locus YJR066W, strain TOR1 (second series), active compounds read low 0.653 | locus YJR066W, strain TOR1, active compounds read low 0.604 | locus YKL048C, strain ELM1, active compounds read low 0.816 | locus YKL101W, strain HSL1, active compounds read low 0.762 | locus YKL193C, strain SDS22, active compounds read low 0.919 | locus YLR133W, strain CKI1, active compounds read low 0.742 | locus YMR001C, strain CDC5, active compounds read low 0.935 | locus YMR277W, strain FCP1, active compounds read low 0.932 | locus YNL006W, strain LST8, active compounds read low 0.936 | locus YNL020C, strain ARK1, active compounds read low 0.727 | locus YNL161W, strain CBK1, active compounds read low 0.934 | locus YNL207W, strain RIO2, active compounds read low 0.927 | locus YNL222W, strain SSU72, active compounds read low 0.933 | locus YOL078W, strain AVO1, active compounds read low 0.923 | locus YOR061W, strain CKA2, active compounds read low 0.719 | locus YOR119C, strain RIO1, active compounds read low 0.746 | locus YOR231W, strain MKK1, active compounds read low 0.585 | locus YOR329C, strain SCD5, active compounds read low 0.929 | locus YPL209C, strain IPL1, active compounds read low 0.935 | locus YPR025C, strain CCL1, active compounds read low 0.936 | locus YPR106W, strain ISR1, active compounds read low 0.927 | locus YPR111W, strain DBF20, active compounds read low 0.96 | strain NNK1, active compounds read low 0.936 | strain TSCII, active compounds read low 0.913

C[N+](C)(C)CC#CCOC(=O)Nc1cccc(Cl)c1
inactive: locus YAL040C, strain CLN3, active compounds read low 0.998 | locus YDR363W, strain ESC2, active compounds read low 0.987 | locus YER002W, strain NOP16, active compounds read low 0.99 | locus YJR075W, strain HOC1, active compounds read low 0.952 | locus YMR263W, strain SAP30, active compounds read low 0.953 | locus YMR307W, strain GAS1, active compounds read low 0.985 | locus YNL128W, strain TEP1, active compounds read low 0.966 | locus YNL153C, strain GIM3, active compounds read low 0.998 | locus YNL175C, strain NOP13, active compounds read low 0.984 | locus YNL197C, strain WHI3, active compounds read low 0.973 | locus YNL224C, strain SQS1, active compounds read low 0.993 | locus YOR083W, strain WHI5 (second series), active compounds read low 0.954 | locus YPL241C, strain CIN2, active compounds read low 0.998
